The campaign covered roughly 360,000 compounds. About 11,000 (3.1%) were called active. About 2% were inconclusive and are not listed. The list comes from a sample in which actives are over-represented; it also holds similar structures and randomly drawn compounds. Unmarked numbers belong to inactive results. Rule as the data show it: active = fluorescence intensity above about 16000; inconclusive = no clear call, values can overlap the other calls; inactive = below that.
Experiment: counter-screen for toxin protease inhibitors: compound fluorescence, primary screen, artefact control for toxin protease inhibitor project, biochemical, multiplex microsphere, HTS (AID 624483)
Details: compound autofluorescence counterscreen, microsphere flow cytometry; active compounds read high
With `O=C(O)CCC(=O)NCc1ccc(C(=O)O)cc1` the fluorescence intensity was 3850. `COc1ccc(C(C)C)cc1-c1ccc2nncn2c1` gave a fluorescence intensity of 3610. In the case of `O=C(NCCCn1ccnc1)c1cc(-c2ccccc2)on1`, the fluorescence intensity is reported as 3190. With `CCCCCOC(=O)C1=C(C)Nc2nnnn2C1c1ccc(OC)c(OC)c1OC` (stereo unspecified) the fluorescence intensity was 21200 (active). In the case of `CCCNC(=O)CN(Cc1ccccc1F)S(=O)(=O)c1ccc(C)cc1`, the fluorescence intensity is reported as 21400 (active). In the case of `Nc1ncnc2c1ncn2[C@@H]1O[C@H](C(=O)NS(=O)(=O)c2c(Cl)nc3sccn23)[C@@H](O)[C@H]1O`, the fluorescence intensity is reported as 3980. With `CCc1nc2c(OCCOc3ccccc3)cccn2c1N(C)C(=O)c1cccs1` the fluorescence intensity was 3880. `O=C(/C=C/c1ccc(Cl)cc1)N1CCN(c2ccccc2[N+](=O)[O-])CC1` gave a fluorescence intensity of 2480. In the case of `COc1ccc(C(C(=O)NC2CCCC2)N(CCCO)C(=O)Cn2nnc(-c3ccc(C)o3)n2)cc1` (stereo unspecified), the fluorescence intensity is reported as 5780. Work on `CCOc1ccc(NC(=O)Nc2ccc(N(C)C(C)=O)cc2)cc1` yielded a fluorescence intensity of 4350. `Cn1c(SCc2ccc(F)cc2)nnc1-c1ccncc1` gave a fluorescence intensity of 4260. In the case of `OCCNc1nc(Nc2ccc(Cl)c(Cl)c2)nc2ccccc12`, the fluorescence intensity is reported as 3890. Molecule `CC(=O)c1ccc(NC(=O)CSc2nc3ccccc3c(=O)n2CCCN2CCOCC2)cc1` has a fluorescence intensity of 3650. With `CCc1nc2c(OCc3ccc(C(F)(F)F)cc3)cccn2c1N(C)C(=O)CC(C)C` the fluorescence intensity was 3820. For `CC1(C)CC(=O)C=C(NCCCNC2CCCCC2)C1`, the fluorescence intensity was 16400 (active). Molecule `O=C(O)c1cc(S(=O)(=O)NC2CCCc3ccccc32)ccc1O` (stereo unspecified) has a fluorescence intensity of 3070. Molecule `CC(C)Cn1cc(-c2cncc3nccn23)cn1` has a fluorescence intensity of 4100. Work on `CN(C)c1ccc(N/C=C/C(=O)C(F)(F)F)cc1` yielded a fluorescence intensity of 3470. With `COC(=O)c1ccc2nc(-c3ccc(C)cc3)c(Cc3ccc(OC)cc3C)n2c1` the fluorescence intensity was 7150. With `Cc1ccc(NC(=O)CCNS(=O)(=O)c2ccc3c(c2)oc(=O)n3C)cc1C` the fluorescence intensity was 22000 (active). `COC(=O)c1ccc(C(=O)OC)c(NC(=S)N2CCCCC2)c1` gave a fluorescence intensity of 5240. `Cc1ccc(NC(=O)NC(=O)N(C2CCCCC2)S(=O)(=O)c2ccccc2)cc1` showed a fluorescence intensity of 9210. `CN(C)C(=O)c1cccc(-c2cnc3c(NC=O)cc(-c4ccc(F)cc4)cn23)c1` gave a fluorescence intensity of 3680. `C=CCOc1ccccc1/C=N/NC(=O)Cc1ccccc1` gave a fluorescence intensity of 4140. `CC12CCC(=O)C=C1CCC1C2C(O)CC2(C)C1CCC2(O)C(O)CO` (stereo unspecified) showed a fluorescence intensity of 5610. In the case of `CCOc1ccc(-c2nnn(CC(=O)N3CCN(c4ccc(OC)cc4)CC3)n2)cc1OCC`, the fluorescence intensity is reported as 4250. In the case of `COc1ccc(NC(=O)CCS(=O)(=O)c2cc3c(cc2Cl)NC(=O)CO3)cc1OC`, the fluorescence intensity is reported as 4470. For `CCOC(=O)N1CCN(C(=O)c2cn(C)c3ccc(S(=O)(=O)N4CCCC4)cc3c2=O)CC1`, the fluorescence intensity was 19900 (active). `COc1ccccc1N1CCN(S(=O)(=O)c2ccc3c(c2)NC(=O)CS3)CC1` gave a fluorescence intensity of 5880. With `O=S1(=O)CC(N2CCN(c3ccccn3)CC2)CN1Cc1ccc(F)cc1` (stereo unspecified) the fluorescence intensity was 5970. Work on `CCn1c(CNC(=O)c2cc(OC)c(OC)c(OC)c2)cc2cc(C)ccc21` yielded a fluorescence intensity of 3780. For `O=C(CN1CCN(S(=O)(=O)c2ccc(Cl)s2)CC1)NCc1ccc(Cl)cc1`, the fluorescence intensity was 19600 (active). Molecule `O=c1cc(-c2ccccc2)nc(N2CCCCC2)[nH]1` has a fluorescence intensity of 6120. For `CC(C)C1Cc2[nH][nH]c(=O)c2C(c2ccc(Cl)cc2)O1` (stereo unspecified), the fluorescence intensity was 5700. For `O=C(CSc1nc2ccccc2o1)N1c2ccccc2Sc2ccc(Cl)cc21`, the fluorescence intensity was 22300 (active). For `Cc1cc(Nc2ccc(C(=O)N3CCCCC3)cc2)c2cccc(C)c2n1`, the fluorescence intensity was 3660. `COCCCn1cc(CN2CC(N(C)C)CS2(=O)=O)nn1` (stereo unspecified) showed a fluorescence intensity of 4380. `CC(=O)c1ccc(S(=O)(=O)N2CCN(c3nc4c(C)c(C)ccc4cc3C#N)CC2)cc1` gave a fluorescence intensity of 13000. In the case of `O=C(CC[C@H]1O[C@@H](n2ccc(=O)[nH]c2=O)[C@H](O)[C@@H]1O)N[C@H](Cc1ccccc1)C(=O)NCc1ccco1`, the fluorescence intensity is reported as 4020. For `CCCCn1nnnc1C(c1ccccc1)N1CCN(c2ccccc2OC)CC1` (stereo unspecified), the fluorescence intensity was 4370. Molecule `COc1cccc(NC(=O)C2(C)CCN2C(=O)CCC2CCCC2)c1` (stereo unspecified) has a fluorescence intensity of 2920. `CC1(C(=O)O)CCCN(C(=O)/C=C/c2ccccc2)C1` (stereo unspecified) gave a fluorescence intensity of 3760. For `Cc1ccccc1-c1nc(NC(C)C)nc2cc(-c3ccccc3)sc12`, the fluorescence intensity was 2960. With `Cc1ccccc1CSc1nnc(-c2ccccn2)n1N` the fluorescence intensity was 16200 (active). In the case of `CCc1ccccc1NC(=O)CSc1nnc(-c2ccncc2)o1`, the fluorescence intensity is reported as 4930. `CCOC1=C2[C@H]([C@H]3C(=O)N(c4ccccc4)C(=O)[C@H]3C1)[C@@H](c1ccccc1)N(S(=O)(=O)c1ccc(C)cc1)[C@H]2c1ccccc1` gave a fluorescence intensity of 5740.

Source: PubChem BioAssay AID624483 (NMMLSC, 2012)
